Test results: PubChem BioAssay
The source made the active and inactive calls. Unless noted, how the calls were made is not given here.

Columns and labels:
[1] = HepG2 liver cancer cell viability effects, profiling panel, resazurin fluorescence, 24 h, PK04 Diversity Set (AID 1172); conditions: higher = more signal
[2] = basal S. cerevisiae growth modulation, no modifier, primary screen, OD600, strain BY4716, 24 h, basal condition (AID 1173); conditions: OD600, 24 h, higher = more signal, called active from +8 up or from −8 down
[3] = MM1S myeloma cell viability, profiling panel, resazurin fluorescence, basal, 24 h, PK04 Diversity Set (AID 1174); conditions: higher = more signal, called active from +8 up or from −8 down;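 further: MM1S multiple myeloma cell line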
[4] = biological target: Dihydroorotate dehydrogenase (quinone), mitochondrial (Plasmodium falciparum (isolate 3D7)) (UniProt Q08210); test: PfDHODH enzyme inhibitors, primary screen, biochemical, C-terminal His tag, absorbance 600 nm (AID 1175); conditions: DCIP absorbance 600 nm, higher = more signal, called active from +8 up or from −8 down;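 further: recombinant parasite enzyme with a five histidine tag at its C terminus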
Sequence of Dihydroorotate dehydrogenase (quinone), mitochondrial (Plasmodium falciparum (isolate 3D7)) (Q08210 whole entry, looked up): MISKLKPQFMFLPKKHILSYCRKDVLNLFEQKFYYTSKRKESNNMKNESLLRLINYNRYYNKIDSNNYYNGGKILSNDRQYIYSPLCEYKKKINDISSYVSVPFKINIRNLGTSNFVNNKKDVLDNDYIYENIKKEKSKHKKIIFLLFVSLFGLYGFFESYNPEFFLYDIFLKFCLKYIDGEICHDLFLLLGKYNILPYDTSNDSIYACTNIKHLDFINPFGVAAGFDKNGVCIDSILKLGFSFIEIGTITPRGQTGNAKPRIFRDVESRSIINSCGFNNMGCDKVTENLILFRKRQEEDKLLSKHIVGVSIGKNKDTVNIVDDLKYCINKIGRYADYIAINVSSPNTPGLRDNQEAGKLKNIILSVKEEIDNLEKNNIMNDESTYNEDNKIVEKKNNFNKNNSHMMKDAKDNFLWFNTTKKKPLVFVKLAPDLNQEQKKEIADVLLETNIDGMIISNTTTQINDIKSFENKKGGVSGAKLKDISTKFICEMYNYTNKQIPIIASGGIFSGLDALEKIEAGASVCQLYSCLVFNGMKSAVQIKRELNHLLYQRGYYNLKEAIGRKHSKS

[5] = P. aeruginosa biofilm formation inhibitors, primary screen, strain PAO1, LB-PBS medium, absorbance 600 nm (AID 1176); conditions: P. aeruginosa PAO1 growth/biofilm, A600, 12 h; higher = more signal
[6] = S. cerevisiae RM11-1a growth modifiers, primary screen, strain RM11-1a, OD600, basal, 24 h (AID 1177); conditions: OD600, 24 h, higher = more signal, called active from +8 up or from −8 down;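 further: cultures grown under basal conditions with no added stressor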
[7] = E. coli acrAB mutant growth effects, primary screen, E. coli filamentation inducers, strain DRC39, OD650, 24 h (AID 1178); conditions: higher = more signal, called active from +8 up or from −8 down;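 further: growth measured as culture turbidity by optical density at 650 nm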
[8] = E. coli acrAB mutant growth effects, primary screen, E. coli filamentation inducers, strain DRC39, OD650, 48 h (AID 1179);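 further: screen aims at cell division blockers that make cells filament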; conditions: E. coli DRC39 delta-acrAB growth, higher = more signal, called active from +8 up or from −8 down
[9] = RPMI8226 myeloma cell viability, profiling panel, resazurin fluorescence, basal, 24 h, PK04 Diversity Set (AID 1180); conditions: higher = more signal;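 further: RPMI8826 multiple myeloma cell line at 5000 cells per well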
[10] = biological target: E3 ubiquitin-protein ligase XIAP (Homo sapiens) (UniProt P98170); test: XIAP binders, primary screen, biophysical, small-molecule microarray, fluorescence 635 nm (AID 1181); conditions: small-molecule microarray binding, higher = more signal;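 further: score merges 667 nm emission and signal to noise over triplicate slides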
Sequence of E3 ubiquitin-protein ligase XIAP (Homo sapiens) (P98170 whole entry, looked up): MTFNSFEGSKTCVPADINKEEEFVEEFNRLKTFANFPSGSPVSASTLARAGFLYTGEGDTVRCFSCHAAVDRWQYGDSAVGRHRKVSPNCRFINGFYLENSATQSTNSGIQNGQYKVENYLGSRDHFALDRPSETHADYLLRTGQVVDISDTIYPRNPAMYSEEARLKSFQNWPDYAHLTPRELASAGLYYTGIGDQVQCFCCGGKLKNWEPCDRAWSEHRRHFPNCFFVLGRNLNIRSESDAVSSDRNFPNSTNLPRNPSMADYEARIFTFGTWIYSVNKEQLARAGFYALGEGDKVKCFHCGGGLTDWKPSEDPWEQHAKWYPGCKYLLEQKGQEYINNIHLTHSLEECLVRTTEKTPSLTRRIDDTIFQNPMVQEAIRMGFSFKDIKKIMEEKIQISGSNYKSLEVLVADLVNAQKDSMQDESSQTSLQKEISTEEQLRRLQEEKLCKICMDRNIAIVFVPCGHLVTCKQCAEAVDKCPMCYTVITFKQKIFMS

[11] = system: XIP peptide (Xip251-270) binding; test: small-molecule binders of XIP peptide, primary screen, biochemical, small-molecule microarray, fluorescence 635/667 nm, 0.1 µg/mL protein (AID 1182); conditions: fluorescent protein binding, 635 nm, higher = more signal, called active from +8 up or from −8 down
XIP peptide (Xip251-270) = test: small-molecule binders of XIP peptide, primary screen, biochemical, small-molecule microarray, fluorescence 635/667 nm, 0.5 µg/mL protein (AID 1183); conditions: small-molecule microarray binding, fluorescence 635 nm; higher = more signal
[12] = Plasmodium falciparum growth inhibition, primary screen, strain 3D7, DAPI fluorescence, 100 nL (AID 1184);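 further: parasites grown inside human red blood cells in medium with human serum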; conditions: P. falciparum 3D7 growth, 3 d, higher = more signal
[13] = biological target: Homeobox protein Hox-A13 (Mus musculus) (UniProt Q62424); test: inhibitors of HoxA13-DNA binding, primary screen, biochemical, fluorescence polarization, labeled oligonucleotide (AID 1185); conditions: 15 min, higher = more signal, called active from +8 up or from −8 down
Sequence of Homeobox protein Hox-A13 (Mus musculus) (Q62424 whole entry, looked up): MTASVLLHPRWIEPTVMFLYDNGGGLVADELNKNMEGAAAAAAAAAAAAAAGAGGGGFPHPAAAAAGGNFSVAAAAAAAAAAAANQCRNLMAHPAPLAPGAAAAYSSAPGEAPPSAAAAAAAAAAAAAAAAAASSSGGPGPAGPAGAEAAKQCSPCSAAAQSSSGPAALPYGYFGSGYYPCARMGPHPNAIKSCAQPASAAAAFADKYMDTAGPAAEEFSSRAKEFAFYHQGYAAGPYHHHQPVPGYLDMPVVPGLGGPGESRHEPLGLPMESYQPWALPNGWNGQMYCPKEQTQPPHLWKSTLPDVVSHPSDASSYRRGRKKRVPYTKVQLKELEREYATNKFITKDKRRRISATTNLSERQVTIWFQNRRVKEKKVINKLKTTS

Structure (SMILES)	z-score [1]	z-score [2]	z-score [3]	composite z-score [4]	z-score [5]	z-score [6]	z-score [7]	z-score [8]	z-score [9]	composite z-score [10]	composite z-score [11]	composite z-score (XIP peptide (Xip251-270))	z-score [12]	z-score [13]
COC(=O)[C@@H]1CC[C@H](C)[C@@H](c2ccc(Br)cc2)N1	0.138	0.86 (inactive)	0.176 (inactive)	0.496 (inactive)	0.119 (inactive)	1.27 (inactive)	0.45 (inactive)	-0.836 (inactive)	0.279	1.27	1.53 (inactive)	-0.381	0.165	-0.164 (inactive)
CC1(C)O[C@H]2OC([C@H](O)CON3C(=O)c4ccccc4C3=O)[C@H](O)[C@H]2O1 (some centres undefined)	0.109	0.457 (inactive)	-0.409 (inactive)	-0.559 (inactive)	-0.151 (inactive)	-0.854 (inactive)	0.345 (inactive)	0.209 (inactive)	0.0738	-0.261	-0.592 (inactive)	0.291	0.696	0.366 (inactive)
COC(=O)CC=C1c2ccccc2[C@H](OC)[C@H]1C	-0.71	0.338 (inactive)	-0.788 (inactive)	0.582 (inactive)	-0.245 (inactive)	-0.138 (inactive)	0.216 (inactive)	0.403 (inactive)	-0.49	0.419	-1.14 (inactive)	-0.302	0.406	0.281 (inactive)
Cc1ccc(S(=O)(=O)N[C@@H]2COC(=O)CC=C[C@@H](C)[C@H](NS(=O)(=O)c3ccc(C)cc3)COC(=O)[C@H](C)NC(=O)CC=C[C@H]2C)cc1	-0.286	-0.547 (inactive)	0.341 (inactive)	0.576 (inactive)	-0.143 (inactive)	-0.188 (inactive)	0.983 (inactive)	0.0462 (inactive)	-0.24	-0.227	-0.668 (inactive)	-0.564	-0.196	-1.11 (inactive)
CC(C)CON=C1C[C@@H](O)[C@@H](O)[C@@H]2[C@@H]3C(=O)N(c4ccc(F)cc4F)C(=O)[C@@H]3CC[C@@H]12	0.372	-1.98 (inactive)	0.88 (inactive)	-2.1 (inactive)	-0.27 (inactive)	-1.22 (inactive)	1.01 (inactive)	0.15 (inactive)	-0.226	-0.0296	0.681 (inactive)	0.218	-1.66	-0.567 (inactive)
O=C(NN=C1C[C@@H](O)[C@@H](O)[C@@H]2[C@@H]3C(=O)N(c4ccc(F)cc4F)C(=O)[C@@H]3CC[C@H]12)OCc1ccccc1	2.08	-0.814 (inactive)	1.23 (inactive)	-0.25 (inactive)	-0.258 (inactive)	-1.35 (inactive)	0.574 (inactive)	0.573 (inactive)	0.86	-0.152	0.081 (inactive)	0.653	-0.131	-5.87 (inactive)
COc1ccc(OC[C@H]2CN3[C@@H](CC[C@@H](C)[C@@H]3c3ccc(Br)cc3)C(=O)O2)cc1	-0.699	-1.63 (inactive)	0.649 (inactive)	0.217 (inactive)	-1.52 (inactive)	-0.13 (inactive)	-1.87 (inactive)	-1.35 (inactive)	-0.134	-0.129	-0.192 (inactive)	0.61	-1.32	-0.626 (inactive)
C#CCCCON=C1[C@H]2CCn3c(=O)n([C@@H](CC)c4ccccc4)c(=O)n3[C@H]2[C@H](O)[C@@H]2O[C@H]12	-0.14	-0.971 (inactive)	-0.813 (inactive)	0.147 (inactive)	-0.531 (inactive)	-0.771 (inactive)	-0.529 (inactive)	-0.567 (inactive)	-0.751	-0.181	0.967 (inactive)	-0.226	-0.9	-3.68 (inactive)
COC(=O)[C@H](C)NC(=O)CCC1CC(OC(=O)NCc2ccc3c(c2)OCO3)CC2(CCCC(COC(=O)NCCC(C)C)O2)O1 (some centres undefined)	0.506	-0.43 (inactive)	-0.274 (inactive)	-0.558 (inactive)	-0.294 (inactive)	-0.774 (inactive)	0.909 (inactive)	-0.804 (inactive)	0.0961	0.0245	1.11 (inactive)	0.106	-0.489	-6.3 (inactive)
CO[C@@H]1COC(=O)[C@H](COCc2ccccc2)NC(=O)CC=C[C@@H](C)[C@H](OC)COC(=O)[C@@H](C)NC(=O)CC=C[C@H]1C	0.532	-1.01 (inactive)	-2.05 (inactive)	0.262 (inactive)	-0.908 (inactive)	0.496 (inactive)	1.4 (inactive)	0.287 (inactive)	-0.795	-0.0939	0.455 (inactive)	0.261	0.591	-1.83 (inactive)
CCOC(=O)[C@H](CC(C)C)NC(=O)CCC1CC(OC(=O)NCc2ccc3c(c2)OCO3)CC2(CCCC(COC(=O)NCc3ccccc3)O2)O1 (some centres undefined)	1.32	0.918 (inactive)	0.624 (inactive)	-0.047 (inactive)	-0.282 (inactive)	1.26 (inactive)	0.533 (inactive)	-0.0559 (inactive)	0.836	0.0727	0.117 (inactive)	0.118	-1.79	-6.86 (inactive)
CC(=O)OC[C@H]1O[C@H](C#CCC2CCCCC2)C=C[C@@H]1OC(C)=O	0.0616	-3.69 (inactive)	-2.52 (inactive)	-0.529 (inactive)	0.781 (inactive)	0.143 (inactive)	1.07 (inactive)	0.591 (inactive)	-1.24	-0.0314	0.525 (inactive)	0.392	0.951	-5.27 (inactive)
CC(CCN1CCc2nc(-c3ccccc3)c(-c3ccccc3)cc2C1)=NOC(C)CN1CCCc2nc(C)c(C)cc21 (centres undefined)	-0.0686	-3.98 (inactive)	-0.877 (inactive)	0.417 (inactive)	0.371 (inactive)	-0.572 (inactive)	0.798 (inactive)	-0.391 (inactive)	-0.469	0.326	0.161 (inactive)	0.558	0.5	-9.97 (active)
CCOC(=O)[C@H](CC(C)C)NC(=O)CCC1CC(OC(=O)NCc2ccc3c(c2)OCO3)CC2(CCCC(COC(=O)NCCc3ccccc3OC)O2)O1 (some centres undefined)	0.686	0.594 (inactive)	-0.0143 (inactive)	-0.445 (inactive)	0.614 (inactive)	-0.173 (inactive)	-0.163 (inactive)	-1.02 (inactive)	0.512	-0.102	0.677 (inactive)	0.622	-1.88	-3.78 (inactive)
CC(CCN1CCCCc2nc(C)c(C)cc21)=NO[C@H](C)c1cn([C@@H]2COC[C@H]2O)nn1	0.404	1.62 (inactive)	-1.64 (inactive)	-0.21 (inactive)	-0.561 (inactive)	0.811 (inactive)	0.715 (inactive)	0.821 (inactive)	-0.256	0.256	0.641 (inactive)	0.382	0.255	-1.36 (inactive)
CC(CCC(=O)OC[C@H]1O[C@H](C#Cc2ccccc2)C=C[C@@H]1Oc1ccc(C)cc1)=NOC[C@@H](C)[C@H](OCc1ccccc1)C(C)C	0.38	0.513 (inactive)	0.258 (inactive)	0.615 (inactive)	-0.503 (inactive)	-0.222 (inactive)	0.0786 (inactive)	-0.931 (inactive)	0.306	-0.227	-0.582 (inactive)	-0.693	-0.0982	-0.499 (inactive)
O=C1C[C@@H](O)[C@@H](O)[C@@H]2[C@@H]3C(=O)N(Cc4ccccc4)C(=O)[C@@H]3CC[C@H]12	-0.252	-0.425 (inactive)	-0.136 (inactive)	0.318 (inactive)	0.188 (inactive)	-0.163 (inactive)	-0.418 (inactive)	-0.779 (inactive)	-0.14	0.468	-0.317 (inactive)	0.502	-0.331	-1.12 (inactive)
C#CCCCON=C1C[C@@H](O)[C@@H](O)[C@@H]2[C@@H]3C(=O)N([C@@H](C)c4ccccc4)C(=O)[C@@H]3CC[C@@H]12	-0.121	0.858 (inactive)	-0.521 (inactive)	0.579 (inactive)	0.237 (inactive)	0.604 (inactive)	-0.612 (inactive)	-0.245 (inactive)	-0.245	-0.124	-0.406 (inactive)	-0.125	-0.913	-2.28 (inactive)
C=CC[C@@H]1C=C[C@H](Oc2ccc(C)cc2)[C@@H](COC(=O)NCc2cccc3ccccc23)O1	1.08	-0.469 (inactive)	0.841 (inactive)	0.438 (inactive)	0.119 (inactive)	0.74 (inactive)	-0.899 (inactive)	-0.629 (inactive)	0.901	-0.0559	-0.405 (inactive)	0.427	-0.517	-0.901 (inactive)
C[C@H]1CC[C@@H](C(=O)O)N[C@@H]1c1ccc(C#Cc2ccccc2)cc1	-0.214	-19.1 (active)	-0.477 (inactive)	-1.36 (inactive)	-0.446 (inactive)	-18.9 (active)	-0.0449 (inactive)	-0.384 (inactive)	0.0569	-0.0773	-0.125 (inactive)	0.601	-1.61	-2.16 (inactive)
COC(=O)[C@H](C)NC(=O)CCC1CC(OC(=O)NCCc2ccc(F)cc2)CC2(CCCC(COC(=O)NCC3CCCCC3)O2)O1 (some centres undefined)	0.427	-0.491 (inactive)	1.05 (inactive)	-2.53 (inactive)	-0.919 (inactive)	0.363 (inactive)	-0.603 (inactive)	-0.741 (inactive)	0.13	0.514	-0.0255 (inactive)	0.526	-2.07	-2.56 (inactive)
